# Source: the supplement of paper PMC9262897, “Low-cost anti-mycobacterial drug discovery using engineered E. coli” (Nature Communications, 2022)
# Counter-ions that a name gives are not always drawn. ± gives the standard deviation of the averaged measurements.
# Test system: E. coli TESEC Mtb Asd
# Assay: growth (OD600 after 10 h); higher = more growth (less inhibition)
# Details: arabinose induction (level): Low; compound 0.1 mM; raw OD600 reference: median of DMSO wells 0.417, cell-free background 0.041
# Method: (§1)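 TESEC E. coli strains in which the native enzyme is deleted and replaced by arabinose-inducible Mtb Asd, DapB, CysH or TrpD, each grown in its selective medium. Strains were screened against the Prestwick library at 0.1 mM and 1% DMSO in 384-well format at low and high arabinose induction. Growth is read as OD600 after 10 h in triplicate.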
row,Structure (SMILES),growth
1,N=C(N)c1ccc(OCCCCCOc2ccc(C(=N)N)cc2)cc1 [Pentamidine isethionate],0.0745 ± 0.01
2,COc1ccccc1O [Guaiacol],0.364 ± 0.063
3,CN(C)CCOC1=Cc2ccccc2Sc2ccc(Cl)cc21 [Zotepine],0.127 ± 0.018
4,CC(=O)N[C@@H](CS)C(=O)O [Acetylcysteine],0.393 ± 0.017

# Test system: E. coli TESEC Mtb DapB
# Assay: as above
# Details: arabinose induction (level): High; compound 0.1 mM; raw OD600 reference: median of DMSO wells […], cell-free background 0.041
# Method: as §1
row,Structure (SMILES),growth
1,Cc1onc(-c2c(F)cccc2Cl)c1C(=O)N[C@@H]1C(=O)N2[C@@H]1SC(C)(C)[C@@H]2C(=O)O [Flucloxacillin sodium],0.196 ± 0.0025
2,CN(C/C=C/c1ccccc1)Cc1cccc2ccccc12 [Naftifine hydrochloride],0.125 ± 0.008
3,COc1ccccc1Oc1c(NS(=O)(=O)c2ccc(C(C)(C)C)cc2)nc(-c2ncccn2)nc1OCCO [Bosentan],0.177 ± 0.022
4,O=C(O)CCC(=O)Nc1ccc(S(=O)(=O)Nc2nccs2)cc1 [Succinylsulfathiazole],0.196 ± 0.024
5,NC(=O)OCC(O)COc1ccc(Cl)cc1 (centres undefined) [Chlorphensin carbamate],0.214 ± 0.014
6,C(=C\c1ccccc1)/CN1CCN(C(c2ccccc2)c2ccccc2)CC1 [Cinnarizine],0.205 ± 0.011
7,Cc1ccccc1OCC(O)CO (centres undefined) [Mephenesin],0.197 ± 0.0078
8,O=C(O)CN(CCN(CC(=O)O)CC(=O)O)CCN(CC(=O)O)CC(=O)O [Pentetic acid],0.0936 ± 0.0035
9,CC(=O)OCC(=O)[C@@]1(OC(C)=O)[C@@H](C)C[C@H]2[C@@H]3C[C@H](F)C4=CC(=O)C=C[C@]4(C)[C@@]3(F)[C@@H](O)C[C@@]21C [Diflorasone Diacetate],0.198 ± 0.03
10,O=C1C(CC[S+]([O-])c2ccccc2)C(=O)N(c2ccccc2)N1c1ccccc1 (centres undefined) [Sulfinpyrazone],0.182 ± 0.0043
11,O=C(CCNNC(=O)c1ccncc1)NCc1ccccc1 [Nialamide],0.217 ± 0.034
12,C[N+]1(C)CCC(=C(c2ccccc2)c2ccccc2)CC1 [Diphemanil methylsulfate],0.187 ± 0.015
13,Cc1ccc(C)c(OCCCC(C)(C)C(=O)O)c1 [Gemfibrozil],0.161 ± 0.029
14,O=C1CCc2cc(OCCCCc3nnnn3C3CCCCC3)ccc2N1 [Cilostazol],0.16 ± 0.013
15,COc1cc(C(=O)NCc2ccc(OCCN(C)C)cc2)cc(OC)c1OC [Trimethobenzamide hydrochloride],0.203 ± 0.021
16,Cc1nnc(SCC2=C(C(=O)O)N3C(=O)[C@@H](NC(=O)Cn4cnnn4)[C@H]3SC2)s1 [Cefazolin sodium salt],0.192 ± 0.0067
17,N#Cc1ccc(C(c2ccc(C#N)cc2)n2cncn2)cc1 [Letrozole],0.213 ± 0.018
18,CCOc1nc2cccc(C(=O)O)c2n1Cc1ccc(-c2ccccc2-c2nnn[nH]2)cc1 [Candesartan],0.197 ± 0.0041
19,CC(CNC1CCCCC1)OC(=O)c1ccccc1 (centres undefined) [Hexylcaine hydrochloride],0.2 ± 0.027
20,C#C[C@]1(O)CC[C@H]2[C@@H]3CCC4=Cc5oncc5C[C@]4(C)[C@H]3CC[C@@]21C [Danazol],0.169 ± 0.0079

row,Structure (SMILES),growth
1,CC1CC(OC(=O)c2ccccc2O)CC(C)(C)C1 (centres undefined) [Homosalate],0.194 ± 0.018
2,CCOc1ccc2c(c1)C(C)=CC(C)(C)N2 [Ethoxyquin],0.196 ± 0.0042
3,CN(C)CCN(Cc1ccc(Cl)cc1)c1ccccn1 [Chloropyramine hydrochloride],0.185 ± 0.02
4,COc1ccc([C@@H]2CC(=O)c3c(O)cc(O[C@@H]4O[C@H](CO[C@@H]5O[C@@H](C)[C@H](O)[C@@H](O)[C@H]5O)[C@@H](O)[C@H](O)[C@H]4O)cc3O2)cc1O [Hesperidin],0.188 ± 0.011
5,CO[C@H]1C[C@H](O[C@H]2[C@H](C)[C@@H](O[C@@H]3O[C@H](C)C[C@H](N(C)C)[C@H]3OC(C)=O)[C@@H](C)C[C@@]3(CO3)C(=O)[C@H](C)[C@@H](OC(C)=O)[C@@H](C)[C@@H](C)OC(=O)[C@@H]2C)O[C@@H](C)[C@@H]1OC(C)=O [Troleandomycin],0.165 ± 0.0054
6,CCCCCN(CCCCC)C(=O)C(CCC(=O)O)NC(=O)c1ccc(Cl)c(Cl)c1 (centres undefined) [Lorglumide sodium salt],0.153 ± 0.015
7,CC(Oc1ccccc1)C(=O)N[C@@H]1C(=O)N2[C@@H]1SC(C)(C)[C@@H]2C(=O)O (some centres undefined) [Phenethicillin potassium salt],0.226 ± 0.0034
8,C#C[C@]1(O)CC[C@H]2[C@@H]3CCC4=CC(=O)CC[C@@H]4[C@H]3CC[C@@]21C [Norethindrone],0.183 ± 0.0096
9,CC[C@H](C)[C@H](N)C1=N[C@H](C(=O)N[C@@H](CC(C)C)C(=O)N[C@H](CCC(=O)O)C(=O)N[C@H](C(=O)N[C@H]2CCCCNC(=O)[C@H](CC(N)=O)NC(=O)[C@@H](CC(=O)O)NC(=O)[C@H](Cc3cnc[nH]3)NC(=O)[C@@H](Cc3ccccc3)NC(=O)[C@H]([C@@H](C)CC)NC(=O)[C@@H](CCCN)NC2=O)[C@@H](C)CC)CS1 [Bacitracin],0.266 ± 0.033
10,CN(C)CC/C=C1/c2ccccc2COc2ccc(CC(=O)O)cc21 [Olopatadine hydrochloride],0.198 ± 0.011
11,C[C@]12CCC(=O)C=C1C=C[C@@H]1[C@@H]2CC[C@@]2(C)[C@H]1CC[C@@]21CCC(=O)O1 [Canrenone],0.139 ± 0.011
12,CCC(C)n1ncn(-c2ccc(N3CCN(c4ccc(OCC5COC(Cn6cncn6)(c6ccc(Cl)cc6Cl)O5)cc4)CC3)cc2)c1=O (centres undefined) [Itraconazole],0.182 ± 0.035
13,CCCOc1ccc(C(=O)OCCN(CC)CC)cc1N [Proparacaine hydrochloride],0.187 ± 0.0041
14,COc1ccc([C@@H]2Sc3ccccc3N(CCN(C)C)C(=O)[C@@H]2OC(C)=O)cc1 [Diltiazem hydrochloride],0.184 ± 0.035
15,CCc1cccc2c3c([nH]c12)C(CC)(CC(=O)O)OCC3 (centres undefined) [Etodolac],0.195 ± 0.0073
16,N=C(N)NC(=O)c1nc(Cl)c(N)nc1N [Amiloride hydrochloride dihydrate],0.203 ± 0.0053
17,N=C(N)c1ccc(OCCCCCOc2ccc(C(=N)N)cc2)cc1 [Pentamidine isethionate],0.224 ± 0.008
18,COc1ccccc1O [Guaiacol],0.19 ± 0.008
19,CN(C)CCOC1=Cc2ccccc2Sc2ccc(Cl)cc21 [Zotepine],0.171 ± 0.019
20,CC(=O)N[C@@H](CS)C(=O)O [Acetylcysteine],0.196 ± 0.014
